Experimental data: PubChem BioAssay AID493201 (National Center for Advancing Translational Sciences (NCATS), 2011)
Records with an inconclusive call do not appear. Calls of active or inactive are those of the source. Calls come from the whole dose curve; as a rule, active = well fitted activation curve with a large enough effect; inconclusive = small, poorly fitted or top-dose-only effect; inactive = no such curve, though single readings can be large or run the other way.

Experiment: qHTS Assay for Identifying a Potential Treatment of Ataxia-Telangiectasia: Secondary assay (no NCS) hit validation;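 note: phosphorylated KAP1 signal as a proxy for ATM-like kinase activity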; for activation: 0% is about no effect
Conditions: A-T patient fibroblasts, AlphaLISA, no DNA damage added, 90 min; series mostly up to 76.9 µM; activation: at the top concentration
From the text: NIH Chemical Genomics Center [NCGC]
NIH Molecular Libraries Probe Centers Network [MLPCN]
Assay Submitter (PI): Wei Zheng and Yosef Shiloh
Ataxia-telangiectasia (A-T) is a devastating and progressive disease for which, there is no cure. Although A-T is a multisystem disease, it is stereotyped characterized by its neurological symptoms such as truncal ataxia, due to cerebellar cortical degeneration of the Purkinje and granule cells. Other symptoms of A-T are telangiectasias (dilated blood vessels), primary immunodeficiency, marked sensitivity to ionizing radiation (IR), chromosomal instability and predisposition to cancer.
The underlying genetic cause of A-T is null mutations in the ATM (A-T mutated) gene. ATM is a nuclear serine/threonine kinase that functions as a master regulator of the cellular responses to double strand breaks (DSBs) in the DNA. Upon activation by DSBs, ATM phosphorylates a plethora of downstream targets, including KAP-1 on […]. KAP-1 phosphorylation occurs shortly in response to DSBs and mediates global chromatin relaxation, which facilitates DSB repair. To screen for small molecules that will compensate for the loss of ATM in cells derived from A-T patients, we monitored KAP-1 phosphorylation as a readout for ATM-like activity using an AlphaLISA assay. This secondary assay omits NCS, which creates double-stranded DNA breaks.
Step,Parameter,Value,Description
1. Cell Plating, 3 ul, 500 cells/well in OPTI-MEM, 1% FBS, 1% Pen/Strep
3. Library compounds, 23 nl, 76.7 - 0.61uM dilution series final concentration
4. Incubation, 60 min, 37C, 5% CO2, 95% humidity
6. Incubation, 30 min, 37C, 5% CO2, 95% humidity
7. Reagent, 1 ul, Premixed detection reagents and lysis buffer
8. Reagent, 1 ul, 0.6% Antifoam A
9. Incubation, 6 hr, 25C, 95% humidity
10. Readout, EnVision, EnVision plate reader. AlphaScreen 1536-well protocol
Cells were plated using medium-binding white solid-bottom tissue culture treated Kalypsys plates. Multidrop dispense of 3 uL of F2112 (hTERT immortalized A-T patient fibroblast cells). Detection reagent and lysis buffer was 3.75nM Rab-a-pKAP1 antibody bound to 75 ng/ul AlphaScreen SA donor bead, 3.75 nM Biot-M-a-KAP1 antibody bound to AlphaLISA protein A acceptor bead, 0.5x protease inhibitor cocktail and 0.25x PerkinElmer lysis buffer. EnVision protocol for 1536-well AlphaScreen read (30ms excitation, 100ms read), about 10 min/plate.
Potency is the fitted concentration of half-maximal effect.

SMILES | activation | Potency
CC1=NOC2(C1)N(C)c1ccccc1C2(C)C (stereo not given) | 3.23% (inactive) | –
CCc1oc(C(=O)OC)cc1CSC(=N)N | 16.9% (inactive) | –
Cc1nn(-c2ccccc2)c2nc(C(Cl)(Cl)Cl)[nH]c(=O)c12 | -15.1% (inactive) | –
C=C(C)n1c(=O)n(Cc2ccccc2C)c2ccccc21 | 23.7% (inactive) | –
OC(CN1CCCCC1)Cn1c2ccc(Cl)cc2c2cc(Cl)ccc21 (stereo not given) | 1.08% (inactive) | –
CC1CCCC(C)N1CCCNC(=O)Cn1ncc2c3ccccc3n(C)c2c1=O (stereo not given) | – | 14.6 µM (active)
O=C(CCCC(=O)N1CCCC1)N1CCCC1 | 7.53% (inactive) | –
O=C(Nc1ccc([N+](=O)[O-])cc1)c1cc2ccccc2nc1Cl | 14% (inactive) | –
Cc1ccc(NC(=O)CSc2nnc([C@H](C)NC(=O)OC(C)(C)C)o2)c(C)c1 | 28.8% (inactive) | –
CC(=O)Nc1ccc(NC2=CC(=O)c3ccccc3C2=O)cc1 | -3.23% (inactive) | –
O=C1NC(NS(=O)(=O)c2ccc(Cl)cc2)(C(F)(F)F)C(=O)N1CCc1ccccc1 (stereo not given) | -1.74% (inactive) | –
Cc1ccc(-c2noc(CCC(=O)NC3CCN(Cc4ccccc4)CC3)n2)cc1 | 4.3% (inactive) | –
CCOc1cccc(-c2nnc(SCC(=O)Nc3cc(C)ccc3OC)n2N)c1 | 8.6% (inactive) | –
CCCCCCCCCn1ccc(=N)cc1 | 22% (inactive) | –
Nc1ccc2ncccc2c1 | 3.23% (inactive) | –
O=C(CNCc1cccs1)Nc1cc(S(=O)(=O)N2CCCC2)ccc1Cl | -6.09% (inactive) | –
O=C(NC12CC3CC(CC(C3)C1)C2)c1cccc(OC(F)F)c1 | -6.45% (inactive) | –
CNC(=S)N(CCO)Cc1cc2cc3c(cc2[nH]c1=O)OCCO3 | -8.47% (inactive) | –
CCS(=O)(=O)c1ccc(C(=O)Nc2ccccc2)c(Cl)c1Cl | – | 32.8 µM (active)
O=C(CN1C(=O)c2cccc([N+](=O)[O-])c2C1=O)NCc1ccccc1 | 22.6% (inactive) | –

SMILES | activation | Potency
CCc1ccc(C2c3[nH]c4ccccc4c3CCN2C(=O)c2cc[n+]([O-])cc2)cc1 (stereo not given) | 11.3% (inactive) | –
CCc1ccc(NC(=O)N[C@H](C(=O)O)C(C)CC)cc1 (stereo not given in full) | -2.54% (inactive) | –
CCCc1nn(C)c(C(=O)Nc2ccc(C(C)(C)C)cc2)c1Cl | 11.9% (inactive) | –
CSc1nc(SCC(=O)O)c2c3c(sc2n1)COC(C)(C)C3 | 13.9% (inactive) | –
CCN1CCN(CC(=O)Nc2ccc(C(C)=O)cc2)CC1 | – | 26 µM (active)
CCC12CN(C(=O)c3ccc([N+](=O)[O-])cc3)CC(CC)(CN(C(=O)c3ccc([N+](=O)[O-])cc3)C1)C2=O | – | 0.207 µM (active)
COc1ccc(N(C)S(=O)(=O)c2cccc(C(=O)OCC(=O)NCc3ccccc3OC)c2)cc1 | 1.74% (inactive) | –
COc1ccc(NC(=O)C2CC2)cc1OC1CCCC1 | -2.15% (inactive) | –
COc1ccc(NS(=O)(=O)c2ccc(N3CC(O)=C(c4ccccc4)C3=N)cc2)cc1 | -5.38% (inactive) | –
Cc1nn(C)c(Cl)c1CN1CCN(C2CCCC2)C(CCO)C1 (stereo not given) | -1.74% (inactive) | –
COc1ccccc1S(=O)(=O)Nc1ccc(-c2nnc3n2CCCCC3)cc1 | 21.5% (inactive) | –
Cc1nc(Nc2ccc(Cl)cc2)c2oc3ccccc3c2n1 | -1.08% (inactive) | –
CCCCn1c2c(c(=N)c3ccccc31)CCC2 | 0% (inactive) | –
COc1ccc(NCc2cc(=O)oc3cc(NC(C)=O)ccc23)cc1 | 7.53% (inactive) | –
COc1ccc(-c2cc(C(F)(F)F)c(C#N)c(SCC(=O)O)n2)cc1OC | -4.24% (inactive) | –
CCc1nnc2n1N=C(c1cccc([N+](=O)[O-])c1)CS2 | – | 51.9 µM (active)
CCc1ccc(NC(=O)CNCc2ccc(OC)c(OC)c2)cc1 | -2.15% (inactive) | –
CC(C)(C)n1nc2c(c1NC(=O)C1CC(=O)N(c3ccc(Cl)cc3)C1)CS(=O)(=O)C2 (stereo not given) | 2.15% (inactive) | –
CCn1c2ccccc2c2c3ncc4cccn4c3ccc21 | – | 36.8 µM (active)
O=c1c2cc(Br)ccc2nc(-c2ccccc2)n1O | 1.08% (inactive) | –
